Test results as given in PubChem BioAssay (NCI).
The panel holds about 83,000 compounds, 20% with a hit somewhere; the sample as a whole holds those more often.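 Assay: single dose, 48 h. Readout: percent growth (0 = no net growth; negative = cell death). Active: <10.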 A number with no mark means an inactive call. Calls of active or inactive are those of the source.

tested on: HL-60(TB) leukemia; assay: NCI-60 one-dose screen, 48 h (100 = growth as untreated, 0 = no growth, -100 = all killed); settings: 10 µM unless noted

Compared with `COc1ccc(C2=Nc3c(N)ncnc3NC(c3cccc(Nc4ccnc5cc(C(F)(F)F)ccc45)c3)C2)cc1` (stereo not given), `COc1ccc2[nH]c(O)c(/C=c3/cc4c(c(-c5ccc(F)cc5)n3)=Nc3ccccc3-4)c2c1` is higher in growth: 42.7% for the first, 92.5% for the second.

First: O=S(=O)(NCCNc1nccc(-c2c(-c3cccc(F)c3)nc3sccn23)n1)c1ccc(Cl)cc1
Second: O=C(CCn1cnc2c(cc(-c3ccccc3)n2-c2ccccc2)c1=O)Nc1ccc(F)cc1
The growth of the first is higher: 95.9% for the first, 86.6% for the second.

First: O=C(Nc1ccc(-n2ccc3c(NC(=O)c4ccccc4)ncnc32)cc1)Nc1ccc(Cl)c(C(F)(F)F)c1
Second: O=c1c(Cc2ccc(F)cc2)cc(-c2ccccc2)nn1C/C(=N/O)c1ccccc1
The growth of the first is lower: 15.3% for the first, 24.8% for the second.

Going from `CC(O)CCC(C)[N+](=O)[O-]` (stereo not given) to `CC(=O)NCNC(C)=O`, the growth rises from 96.9% to 113%.

`O=Cc1ccc(F)cc1` and `CC(=O)c1cc(Cl)ccc1O` are the same in growth: 103% for the first, 103% for the second.

First: N=C1/C(=C2\NC3C=CC=CC3S2)C(c2ccc(Cl)cc2)C2C(=O)N(c3ccccc3)C(=S)N12 (stereo not given)
Second: O=C(N=c1n(-c2ccccc2)nc2n1CCN2C1=NCCN1)c1ccc(Cl)cc1
The growth of the first is higher: 100% for the first, 95.8% for the second.

Going from `CN1CCCCC1CCN1c2ccccc2Sc2ccc(Cl)cc21` (stereo not given) to `O=C1/C(=C\c2cccnc2)SC(=S)N1CCc1ccc(O)cc1`, the growth falls from 42.1% to 18%.

First: S=c1[nH]nc(-c2cc3ccc2CCc2ccc(cc2)CC3)n1-c1ccccc1
Second: Cc1ccc(Nc2nc(N)nc(Nc3ccc4ccccc4c3)n2)cc1
The growth of the first is higher: 89.7% for the first, 22.5% for the second.

Compared with `COc1cnc2c(c1)C(=O)c1c-2n(CCCCl)c(=O)c2ccncc12`, `COc1cc2c(=O)n(C3CCCCCC3)c3c4cc[nH]c4ncc3c2cc1OC` is higher in growth: 15.8% for the first, 74.1% for the second.

Going from `C[C@]12CCc3nc(Nc4ccccc4)sc3C1=CC[C@@H]1[C@@H]2CC[C@]2(C)/C(=N/NC(N)=S)CC[C@@H]12` to `N#Cc1c(N2CCOCC2)nc(=S)[nH]c1-c1ccccc1`, the growth rises from 49% to 70.2%.

Going from `Cc1[nH]c(C2CC(c3ccc(C(F)(F)F)c(F)c3)=NN2C)c(C)c1C(=O)NCC(F)(F)F` (stereo not given) to `COC(=O)c1c(C(=O)OC)c2ccc3c4ncccc4ccc3n2c1C(=O)c1ccc(C)cc1`, the growth falls from 97.1% to 91.8%.

Going from `Cn1cnc2nc[nH]c2c1=S` to `COc1ccc(-c2cn(-c3ccc(Cl)cc3)c(=S)[nH]2)cc1OC`, the growth falls from 108% to 56.1%.

Going from `O=S1(=O)CCC(N(/N=C/c2ccco2)c2ccccc2)C1` (stereo not given) to `NS(=O)(=O)c1ccc(C(=O)NN2C(=O)c3ccccc3C2=O)cc1`, the growth rises from 100% to 103%.

First: CCOC(=O)C(Cc1cc(I)c(O)c(I)c1)NC(=O)c1ccccc1 (stereo not given)
Second: COc1cc(C(=O)NNC(=O)c2ccccc2O)cc(OC)c1OC
The growth of the first is higher: 90.2% for the first, 80.4% for the second.

`O=c1[nH]c(Cc2nc3ccccc3s2)nc2cc(Br)ccc12` showed a growth of 77%.

For `CCOC(=O)c1sc(NC(=O)COc2cccc(/C=C3\CCc4cc(OC)ccc4C3=O)c2)nc1C`, the growth was -52.9% (active).
`O=[N+]([O-])c1cccc(-c2nc3sccn3c2-c2ccnc(NCCCNS(=O)(=O)c3cccc(F)c3)n2)c1` was tested, and the growth was -21.5% (active).
In the case of `Cc1ccc(CNc2c3ccccc3nc3cc(NC(=O)CCN4CCCC4)ccc23)cc1`, the growth is reported as -64.3% (active).
For `COc1ccc(Cn2cc3c(c2-c2cc(OC)c(OC)c(OC)c2)CCc2cnoc2-3)cc1`, the growth was 0.149% (active).
In the case of `Clc1ccc(N/N=C(\c2ccccc2)c2ccccn2)nc1`, the growth is reported as -28.3% (active).
In the case of `C/C=C(\C)C(=O)NC1=CC[C@@]2(C)C(=CCC3C2CC[C@@]2(C)C3CC[C@@H]2C(C)N(C)C)C1=O` (stereo not given in full), the growth is reported as 8.53% (active).
With `CCN1CCN(c2nc(C)cc(N(CCNc3ccnc4cc(Cl)ccc34)Cc3ccc4c(c3)OCO4)n2)CC1` the growth was -57.7% (active).
`CC(=O)O[C@H]1CC[C@@]2(C)C(=CC[C@@H]3[C@@H]2CC[C@]2(C)C(c4cccnc4)=CC[C@@H]32)C1` was tested, and the growth was 4.36% (active).
`C=C1C(=O)O[C@H]2[C@H]1CC/C(COC(=O)NCc1ccc(Cn3c(=O)sn(-c4ccc(OC)cc4)c3=O)cc1)=C\CC[C@@]1(C)O[C@@H]21` was tested, and the growth was -18% (active).
In the case of `CCOC(=O)c1cc(C(=O)c2cc(OC)cc(OC)c2)n2nc(C)ccc12`, the growth is reported as -16.5% (active).
`COc1ccc(Cl)cc1Nc1nc(C(F)(F)F)ccc1C(=O)N/N=C/c1ccccc1Cl` was tested, and the growth was -11.3% (active).
